Measured values reported in PubChem BioAssay AID1159580 (chemical genetic matrix, 2015).
Several values for one entry are separate records, joined by “and”; a condition that tells them apart may be missing. Equal entries are not always repeated. The campaign covered roughly 5,500 compounds. About 2,000 (36%) were called active. Another 18% or so got no clear call; they are omitted. Cut-off read from the data, not from the text of the source: active = normalized growth mostly below about 0.91 (no sharp cut-off); inconclusive = no clear call, values can overlap the other calls; inactive = mostly above about 0.92. The list shows a part of the results.

Test: chemical genetic growth profiling, strain panel (AID 1159580);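 note: tested at 20 µM; growth read once vehicle control cultures reached saturation at 30 °C; 1 = growth at the plate median or of vehicle wells; lower values mean less growth of the strain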
Conditions: S. cerevisiae deletion strains, growth OD

Measured: normalized growth

CC(=O)O[C@]1(C(C)=O)CCC2C3C=C(C)C4=CC(=O)CCC4(C)C3CCC21C (stereo partly specified)
0.917 (active) and 0.949 (inactive): locus YHR030C, strain SLT2, stronger effect = lower value
active: locus YAL013W, strain DEP1, stronger effect = lower value 0.897 | locus YDR137W, strain rgp1, stronger effect = lower value 0.775 | locus YDR162C, strain NBP2, stronger effect = lower value 0.804 | locus YDR392W, strain spt3, stronger effect = lower value 0.445 | locus YDR502C, strain sam2, stronger effect = lower value 0.904 | locus YER155C, strain BEM2 (second series), stronger effect = lower value 0.859 | locus YER167W, strain BCK2, stronger effect = lower value 0.88 | locus YGL086W, strain mad1, stronger effect = lower value 0.91 | locus YGR078C, strain PAC10, stronger effect = lower value 0.836 | locus YGR135W, strain pre9, stronger effect = lower value 0.883 | locus YGR229C, strain SMI1, stronger effect = lower value 0.643 | locus YHR142W, strain chs7, stronger effect = lower value 0.815 | locus YJL129C, strain trk1, stronger effect = lower value 0.854 | locus YJL166W, strain qcr8, stronger effect = lower value 0.863 | locus YJR043C, strain POL32, stronger effect = lower value 0.85
0.741 (active) and 0.98 (inactive): locus YJL095W, strain BCK1, stronger effect = lower value
inactive: locus YAL021C, strain ccr4, stronger effect = lower value 1.04 | locus YAL026C, strain drs2, stronger effect = lower value 0.961 | locus YAL030W, strain snc1, stronger effect = lower value 0.959 | locus YBL061C, strain skt5, stronger effect = lower value 0.932 | locus YBR009C, strain hhf1, stronger effect = lower value 0.916 | locus YBR021W, strain FUR4, stronger effect = lower value 0.924 | locus YBR023C, strain chs3, stronger effect = lower value 0.92 | locus YBR171W, strain sec66, stronger effect = lower value 0.926 | locus YBR229C, strain ROT2, stronger effect = lower value 0.985 | locus YBR231C, strain swc5, stronger effect = lower value 0.933 | locus YBR279W, strain paf1, stronger effect = lower value 0.993 | locus YCL011C, strain gbp2, stronger effect = lower value 0.975 | locus YCL016C, strain dcc1, stronger effect = lower value 0.971 | locus YCL029C, strain bik1, stronger effect = lower value 0.958 | locus YCL069W, strain vba3, stronger effect = lower value 0.929 | locus YCR088W, strain abp1, stronger effect = lower value 0.958 | locus YDL005C, strain med2, stronger effect = lower value 0.934 | locus YDL035C, strain GPR1, stronger effect = lower value 0.908 | locus YDL040C, strain nat1, stronger effect = lower value 0.968 | locus YDL074C, strain BRE1, stronger effect = lower value 0.784 | locus YDL101C, strain DUN1, stronger effect = lower value 0.982 | locus YDL134C, strain PPH21, stronger effect = lower value 0.996 | locus YDL185W, strain tfp1, stronger effect = lower value 0.984 | locus YDL192W, strain arf1, stronger effect = lower value 0.957 | locus YDR001C, strain nth1, stronger effect = lower value 0.964 | locus YDR069C, strain doa4, stronger effect = lower value 0.978 | locus YDR101C, strain arx1, stronger effect = lower value 0.969 | locus YDR150W, strain NUM1, stronger effect = lower value 0.993 | locus YDR159W, strain sac3, stronger effect = lower value 0.892 | locus YDR195W, strain ref2 0.976 | locus YDR297W, strain sur2, stronger effect = lower value 0.951 | locus YDR318W, strain mcm21, stronger effect = lower value 0.92 | locus YDR334W, strain swr1, stronger effect = lower value 0.962 | locus YDR335W, strain msn5, stronger effect = lower value 0.957 | locus YDR388W, stronger effect = lower value 0.975 | locus YEL003W, strain gim4, stronger effect = lower value 0.941 | locus YEL037C, strain rad23, stronger effect = lower value 0.969 | locus YEL061C, strain CIN8 (second series), stronger effect = lower value 0.959 | locus YEL061C, strain CIN8, stronger effect = lower value 0.989 | locus YER015W, strain faa2, stronger effect = lower value 0.971 | locus YER016W, strain bim1, stronger effect = lower value 0.966 | locus YER110C, stronger effect = lower value 0.958 | locus YER111C, strain swi4, stronger effect = lower value 0.963 | locus YER155C, strain BEM2, stronger effect = lower value 1.01 | locus YFR010W, strain ubp6, stronger effect = lower value 0.961 | locus YGL078C, strain dbp3, stronger effect = lower value 0.992 | locus YGL167C, strain pmr1, stronger effect = lower value 0.955 | locus YGL173C, strain kem1, stronger effect = lower value 0.92 | locus YGL227W, strain vid30, stronger effect = lower value 0.968 | locus YGL240W, strain doc1, stronger effect = lower value 0.925 | locus YGL248W, strain PDE1, stronger effect = lower value 0.992 | locus YGL253W, strain hxk2, stronger effect = lower value 0.915 | locus YGR252W, strain gcn5, stronger effect = lower value 0.862 | locus YHR013C, strain ard1, stronger effect = lower value 0.998 | locus YHR027C, strain rpn1, stronger effect = lower value 0.981 | locus YHR079C, strain IRE1 (second series), stronger effect = lower value 0.969 | locus YHR079C, strain IRE1, stronger effect = lower value 0.958 | locus YHR094C, strain hxt1, stronger effect = lower value 0.98 | locus YHR129C, strain ARP1, stronger effect = lower value 0.94 | locus YHR200W, strain rpn10, stronger effect = lower value 0.956 | locus YIL066C, strain RNR3, stronger effect = lower value 0.878 | locus YIL073C, strain SPO22, stronger effect = lower value 0.887 | locus YIL125W, strain kgd1, stronger effect = lower value 0.982 | locus YIR030C, strain dcg1, stronger effect = lower value 0.973 | locus YJL092W, strain hpr5, stronger effect = lower value 0.944 | locus YJL095W, strain BCK1 (second series), stronger effect = lower value 0.931 | locus YJL115W, strain asf1, stronger effect = lower value 0.973 | locus YJL134W, strain LCB3, stronger effect = lower value 0.989 | locus YJL154C, strain vps35, stronger effect = lower value 0.964 | locus YJL164C, strain tpk1, stronger effect = lower value 0.951 | locus YJL168C, strain set2, stronger effect = lower value 0.969 | locus YJL187C, strain SWE1 (second series), stronger effect = lower value 0.98 | locus YJR066W, strain TOR1, stronger effect = lower value 0.929 | locus YJR075W, strain HOC1, stronger effect = lower value 0.952
